Assay outcomes as filed in PubChem BioAssay.
PAFAH1B3 inh: blocks human PAF acetylhydrolase 1B catalytic subunit 3 | inhibition, % at 3.39 µM | Q15102 | recombinant PAFAH1B3, FP-rhodamine probe, fluorescence polarization | hit rate 0.28% among 340,000;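 active = inhibition above the screen-wide average of all tested compounds plus 3 SD, cut at about 25% in these data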;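 also: 0% = enzyme with DMSO only and 100% = wells lacking PAFAH1B3 protein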
pPAFAH FP inh: inhibitors of human plasma PAF acetylhydrolase (pPAFAH); recombinant pPAFAH, FP-rhodamine probe fluorescence polarization; Q13093; hit rate 1.5% among 330,000; inhibition, % at 3.39 µM;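 active = inhibition above the mean inhibition across the screen plus 3 SD, cut at about 25% in these data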;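 also: inhibitors block binding of the rhodamine activity-based probe so polarization drops; 0% = enzyme with DMSO and 100% = wells lacking pPAFAH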
E coli Lon inh: E. coli protease La inhibition; inhibition, % at 7.94 µM; purified E. coli Lon protease, fluorescence polarization; hit rate 0.42% among 360,000; P0A9M0; in the data active = inhibition above about 13%, passing the limit was not always enough;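 also: 0% = enzyme with probe and DMSO and 100% = no enzyme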
PAFAH1B2 FP inh: inhibitors of human PAFAH1B2; recombinant PAFAH1B2, FP-rhodamine activity probe, fluorescence polarization; inhibition, % at 3.39 µM; hit rate 1.2% among 340,000;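 active = inhibition above the mean of all tested compounds plus 3 SD, cut at about 24% in these data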;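 also: 0% = enzyme with DMSO and 100% = wells lacking PAFAH1B2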
PAFAH2 inh: PAFAH2 (human) inhibition; inhibition, % at 3.39 µM; recombinant PAFAH2, FP-rhodamine activity probe, fluorescence polarization; hit rate 0.99% among 340,000;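 active = inhibition above the mean over all tested compounds plus 3 SD, cut at about 30% in these data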;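 also: inhibitors block probe labeling of enzyme so polarization drops; 0% = enzyme with DMSO and 100% = wells lacking PAFAH2 protein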
Rin1-Abl PPI inh: inhibitors of human Rin1-Abl protein interaction. TR-FRET Rin1/Abl binding, biochemical. inhibition, % at 7.35 µM. hit rate 0.4% among 360,000. AID 588664; in the data active = inhibition above about 5%, passing the limit was not always enough
PAFAH2 confirm: PAFAH2 (human) inhibition, confirmed. hit rate 65% among 2,300. inhibition, % at 3.39 µM. recombinant PAFAH2, FP-rhodamine activity probe, fluorescence polarization. shares compounds with PAFAH2 inh. AID 493030;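 active = mean inhibition over three repeats above a set limit taken from the earlier primary screen, cut at about 30% in these data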;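 also: inhibitor blocks binding of rhodamine activity probe so polarization falls; 0% = enzyme with DMSO and 100% = wells lacking PAFAH2 protein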
* marks the source's active call; other numbers are inactive results; . = no result shown. Most compounds without a hit are left out; they make up all but 3.1% or so of the library.

SMILES	PAFAH1B3 inh	pPAFAH FP inh	E coli Lon inh	PAFAH1B2 FP inh	PAFAH2 inh	Rin1-Abl PPI inh	PAFAH2 confirm
CCCOc1cccc(-c2nc3ccccc3c(=O)o2)c1	5.4	-16.3	-3.8	2.4	63.8*	1.8	58.6*
Nn1c(SCC(=O)NC2CCS(=O)(=O)C2)nnc1-c1ccco1 (configuration not stated)	10.8	-1.7	-4.0	3.8	0.2	1.8	.
COc1ccc(C(=O)N/N=C/c2ccc3cccc(O)c3n2)cc1	2.1	4.3	-3.3	-0.2	35.4*	1.6	12.4
NC(=O)COn1c(SCC(N)=O)nc2ccccc2c1=O	3.1	-2.8	-2.7	2.0	0.6	0.0	.
Cc1nn(-c2ccccc2)c(Cl)c1/C=N/NC(=O)c1ccc(NS(=O)(=O)c2cccs2)cc1	.	13.3	.	.	.	.	.
C=CCOc1ccc(/C=C/C(=O)OCC(=O)NC2CCCCCCC2)cc1	6.1	-3.4	5.2	2.0	66.5*	-2.6	72.2*
Cc1noc(C)c1COc1ccc(C(=O)OCC(=O)NCc2ccccc2Cl)cc1	1.7	12.3	-1.1	4.0	76.3*	0.5	74.4*
C=CCOc1ccc(/C=C/C(=O)OCC(=O)NCCCc2ccccc2)cc1	-3.7	9.4	-12.1	0.0	16.6	0.7	.
O=C(NC1CCCCC1)C1c2ccccc2OCC(=O)N1Cc1cccnc1 (configuration not stated)	.	.	-2.6	.	.	.	.
O=C(CN1CCN(S(=O)(=O)c2ccc(Br)s2)CC1)NCC1CCCCC1	.	.	1.6	.	.	0.4	.
CN(Cc1c(C(=O)N/N=C/c2ccccc2O)nnn1-c1nonc1N)C1CCCCC1	.	.	-0.6	.	.	-6.7	.
COc1cccc(Nc2nc(-c3sc(C)nc3C)cs2)c1	11.8	11.9	4.8	7.8	7.5	-0.7	.
O=C(NCc1ccc(N2CCCC2=O)cc1)c1ccc(F)cc1	-0.7	1.7	0.7	0.1	2.9	-2.7	.
CCc1noc(C)c1C(=O)N1CCN(c2cccc(Cl)c2)CC1	.	.	-21.7	.	.	-0.7	.
CNC(=O)CSc1nc2cccnc2n1C1CCCCC1	2.9	7.8	-3.6	1.9	-7.1	-0.1	.
Cc1cc(NCCCn2ccnc2)n2nc(C)c(-c3ccccc3)c2n1	6.5	-3.5	-5.6	7.3	-0.9	1.0	.
CC(C)(CNC(=O)c1cccs1)N1CCOCC1	7.0	3.9	0.2	2.1	-0.7	2.8	.
NC(=S)n1[nH]c(-c2ccc([N+](=O)[O-])cc2)c(N=Nc2ccccc2[N+](=O)[O-])c1=O	12.2	.	2.6	9.0	16.6	-1.0	.
O=C(COC(=O)C12CC3CC(CC(C3)C1)C2)Nc1ccc(OC(F)F)cc1	9.2	24.4	7.5	5.1	66.9*	-3.6	49.0*
CC1CCC(NC(=O)COC(=O)c2cccnc2Cl)CC1 (configuration not stated)	17.2	7.5	0.1	6.9	70.5*	-0.2	41.7*
Clc1ccccc1Cc1noc(CN2CCN(Cc3ccccn3)CC2)n1	6.6	8.5	-2.1	10.8	32.6*	3.0	9.1
O=C(c1ccc2oc(Cc3ccc(Cl)cc3)nc2c1)N1CC[C@H](O)C1	3.7	6.1	2.5	6.7	71.0*	2.7	62.6*
CS(=O)(=O)c1cccc(S(=O)(=O)N2CCCCCC2)c1	3.9	-0.1	-5.0	5.9	145.0*	-0.5	2.5
CC1CCCC(NC(=O)COC(=O)c2cccc(NS(=O)(=O)/C=C/c3ccccc3)c2)C1C (configuration not stated)	3.1	9.5	-3.5	2.0	45.9*	-2.7	40.1*
CC1=NN(C(N)=S)C(=O)C1N=Nc1ccc(Cl)cc1Cl (configuration not stated)	-2.3	.	2.8	-1.2	19.3	-4.8	.
SMILES	PAFAH1B3 inh	pPAFAH FP inh	E coli Lon inh	PAFAH1B2 FP inh	PAFAH2 inh	Rin1-Abl PPI inh	PAFAH2 confirm
N/C(CC(=O)Nc1ccc(F)cc1F)=N\OC(=O)c1cccs1	4.0	4.3	1.7	7.0	40.8*	-3.6	25.7
COc1ccc(NC(=O)COC(=O)CC2CCCC2)cc1	4.3	19.5	-6.2	3.2	57.7*	2.6	47.0*
COc1cccc(/C=C/C(=O)OCC(=O)NC2CC2)c1OC	16.5	6.4	5.3	5.2	68.1*	0.5	58.0*
C=C(C)COc1ccc2c(C)c(C)c(=O)oc2c1OCC(=C)C	3.9	8.9	0.6	3.1	37.9*	1.8	40.1*
O=[N+]([O-])c1ccc(Cl)c(-c2ccc(/C=N/c3c(-c4ccco4)nc4ccccn34)o2)c1	-5.3	11.1	6.5	2.9	2.0	-3.4	.
O=C(c1cc(-c2ccc(Cl)cc2Cl)on1)N1CCN(C(=O)c2ccco2)CC1	-3.6	9.4	-7.4	1.0	65.5*	-3.8	41.1*
Nc1[nH]n2c(=O)c3c(nc2c1N=Nc1ccc(Cl)cc1)CCCC3	5.7	9.7	-15.2	10.1	39.6*	-0.9	24.6
O=C(COC(=O)/C=C/c1ccc(Cl)cc1)Nc1ccccc1	7.7	3.2	3.4	2.0	72.9*	-2.4	71.9*
O=C(Cc1ccc(Br)cc1)N1CCN(c2ccc(F)cc2)CC1	8.5	4.2	-4.6	6.5	-2.2	1.3	.
Cc1ccc(C(C)(C)NC(=O)C2CCC(=O)N(Cc3ccccc3F)C2)cc1 (configuration not stated)	-0.4	-0.5	-4.4	2.1	2.8	0.7	.
Cc1cccc(C(=O)N2c3ccccc3C(=O)OC2c2ccc3c(c2)OCO3)c1 (configuration not stated)	3.5	-1.2	-17.5	3.8	31.1*	0.0	34.2*
COc1cc(OC)cc(C(=O)NNC(=O)c2cc3ccccc3cc2O)c1	18.5	.	-1.4	6.1	4.8	0.1	.
O=[N+]([O-])c1ccc2c(c1)-c1ccccc1C2O (configuration not stated)	.	.	-1.1	.	.	-3.7	.
COc1ccc(S(=O)(=O)N2CC=C(c3ccccc3)CC2)cc1OC	.	.	11.2	.	.	1.2	.
Cc1nnc(NC(=O)CCC(=O)N2CCN(S(=O)(=O)c3cc([N+](=O)[O-])ccc3C)CC2)s1	2.3	6.8	2.7	6.4	-6.3	0.7	.
O=C(NCc1ccco1)c1ccc2sc([C@@H]3O[C@H](CO)[C@@H](O)[C@H]3O)nc2c1	.	.	6.3	.	.	-4.2	.
CCOc1ccc(NC(=O)COC(=O)c2ccc3c(c2)OCCO3)cc1	3.5	10.2	-25.4	-2.1	59.6*	0.6	54.3*
CCC(CC)NC(=O)COC(=O)c1ccc(OCC(=O)Nc2ccccc2OC)c(OC)c1	2.9	-0.7	-5.2	-6.4	59.7*	-0.9	63.4*
